Shown are actives, neighbours in structure and some others; about 3% of the full set was active somewhere.
HIF-2a inh: inhibitors of HIF-2a | 786-0 RCC cells HIF-2a reporter, luciferase luminescence, overnight | inhibition, % at 18.8 µM | actives 0.72% (n = 360,000) | AID 624352;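 active means inhibition of the luminescence signal of 40% or more relative to plate controls, in a single-dose primary screen at 18.75 µM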
Peg3 prom inh: inhibitors of Peg3 promoter. HeLa PEG-Prom luciferase reporter, luminescence, overnight. inhibition, % at 20 µM. actives 1.7% (n = 360,000);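 active means inhibition of at least 50% at 20 µM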
MITF TRPM1 inh: MITF TRPM1 promoter inhibition in SK-MEL-5 cells | SK-MEL-5 TRPM1 promoter luciferase, 24 h | inhibition, % at 12.5 µM | actives 0.83% (n = 330,000) | AID 488899;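 active means mean inhibition across replicates of 60% or more, whatever share of single replicates reaches that level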
LMP1 NFkB inh: Epstein-Barr LMP1 NF-kappaB reporter inhibition; AID 504558; LMP1-induced NF-kappaB luciferase reporter cells, luminescence; actives 0.69% (n = 350,000); inhibition, % at 12.5 µM; in the data active means inhibition above about 41%;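 further: 0% = neutral control wells and 100% = reference inhibitor control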
CF NFkB inh: blocks PAF-induced NF-kB reporter in cystic fibrosis cells; KKLEB NF-kB-GFP reporter, GFP fluorescence overnight; inhibition, % at 5 µM; actives 0.86% (n = 360,000); AID 588850;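 active means at least 50% inhibition at 5 µM, scaled per plate between neutral and stimulator controls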;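 further: PAF is a Pseudomonas aeruginosa culture filtrate used as stimulus; plate controls were PAF-stimulated DMSO wells for no effect and unstimulated DMSO wells for full effect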
KKLEB cytotox: reduces viability of KKLEB cystic fibrosis airway cells | activity change (cytotoxicity), % at 5 µM | actives 0.36% (n = 360,000) | KKLEB CF airway cells viability, ATPlite luminescence, overnight; active compounds read low; cells stimulated with P. aeruginosa culture filtrate | AID 602141;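 active means corrected activity change at or below -50% at 5 µM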
CF NFkB conf: CF NF-kB inhibition confirmation, single concentration; shares compounds with CF NFkB inh; KKLEB CF airway cells, PAF-induced NF-kB-GFP fluorescence, overnight; inhibition, % at 5 µM; actives 64% (n = 1,300); AID 602472; in the data active means inhibition above about 40%;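 further: stimulus PAF is a Pseudomonas aeruginosa filtrate and not platelet activating factor; plate controls were DMSO wells with stimulus for no effect and unstimulated DMSO wells for full effect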
* = called active by the depositor; x = not tested or not shown; ! = repeats disagree.

SMILES	HIF-2a inh	Peg3 prom inh	MITF TRPM1 inh	LMP1 NFkB inh	CF NFkB inh	KKLEB cytotox	CF NFkB conf
Cc1ccc(F)c(S(=O)(=O)NC(=O)C2(C)CCN2C(=O)C2(c3ccc(Cl)cc3)CCC2)c1 (configuration not stated)	7	6	x	x	-7	-2	x
O=c1c2cc(F)ccc2sn1-c1ccccc1Cl	-1	24	x	6	51*	-10	31
Cc1ccc(Cn2ccc(NC(=O)c3nn(C)cc3[N+](=O)[O-])n2)cc1	-70	48	23	-7	-14	15	x
CC(CCc1ccco1)NC(=O)c1cccc2c1C(=O)N(C1CCCCC1)C2 (configuration not stated)	30	27	-8	-2	-4	-8	x
C[C@H](CO)N1C[C@H](C)[C@@H](CN(C)C(=O)Nc2ccc3c(c2)OCO3)Oc2c(NC(=O)Nc3ccc(C(F)(F)F)cc3)cccc2C1=O	-20	60*	10	-1	80*	-18	91*
CCN1CCN(Cc2ccc(NC(=O)c3ccc(C)c(NC(=O)c4ccc5n[nH]nc5c4)c3)cc2C(F)(F)F)CC1	15	-10	29	36	55*	-11	69*
COc1ccc2ncn(-c3ccccc3)c2c1	12	-3	-38	13	58*	-6	57*
CNC(=O)OCc1cocc1COC(=O)NC	2	x	x	x	x	x	x
O=C(/C=C/Nc1ccccc1)c1ccc(Cl)cc1Cl	-218	-237	-65	-23	-26	-16	x
O=C(Nc1nc2ccc(F)cc2s1)C1CCN(S(=O)(=O)c2cc([N+](=O)[O-])ccc2Cl)CC1	-209	-36	21	21	79*	-17	72*
Cc1ccc(NC(=O)c2cccc3c2C(=O)N(C2CCCCC2)C3)c(C)c1	4	-3	5	-7	17	-1	x
CCCCCC(=O)Nc1ccc(N2CCOCC2)c(S(=O)(=O)Nc2ccc(OC)cc2)c1	6	7	-2	10	5	13	x
CC(C)NC(=O)c1ccc(-c2cccc(C(F)(F)F)c2)o1	-79	-58	-52	-12	8	-9	x
CC(C)C[C@@H](CN1CCCC1CN1C(=S)NC[C@@H]1Cc1ccc(O)cc1)N1C[C@H](Cc2ccc(O)cc2)N(CCc2ccccc2)C1=S (some centres not stated)	-37	91*	35	7	59*	-11	61*
O=C(O)c1ccc(-n2ncc(Cl)c(Cl)c2=O)cc1	-14	-16	x	-21	74*	-45	-39
CCCC1(C2CCCC2)NC(=O)NC1=O (configuration not stated)	14	-22	-5	4	12	2	x
COc1ccc(/C=C/C(=O)c2cc(F)ccc2OC(=O)c2ccccc2C)cc1OC	25	19	49	-12	54*	-27	45*
Oc1ccc(C[C@H]2CN([C@@H](Cc3ccc(O)cc3)CN3CCC[C@@H]3CN3C(=S)NC[C@@H]3Cc3ccccc3)C(=S)N2CCc2ccccc2)cc1	-9	33	x	x	27	-8	x
CCOC(=O)N1CCc2c(sc(NC(=O)CN3CCOCC3)c2C(=O)Nc2ccccc2)C1	18	24	-3	7	57*	-9	-1
N=c1c(S(=O)(=O)c2ccc(Br)cc2)cc2c(=O)n3ccccc3nc2n1Cc1ccco1	13	41	6	-5	82*	-18	12
Cc1cc(N2C(=O)C(O)=C(C(=O)c3cc4ccccc4o3)C2c2cccc(Br)c2)no1 (configuration not stated)	-10	15	3	2	-33	16	x
OCC1CSC(=S)N1Cc1ccccc1 (configuration not stated)	6	-1	x	x	-2	-7	x
COc1ccc(-c2cc(NC=O)c3ncc(-c4ccc(OC)c(OC)c4)n3c2)c(OC)c1	10	47	x	x	60*	-28	87*
CC(=O)NC(CC(C)C)C(=O)NC(Cc1ccccc1)C(=O)CCl (configuration not stated)	-9	32	52	1	52*	-21	56*
Clc1ccc2nc(-c3ccco3)c(Cc3ccccc3)n2c1	7	-21	x	x	37	-7	x
SMILES	HIF-2a inh	Peg3 prom inh	MITF TRPM1 inh	LMP1 NFkB inh	CF NFkB inh	KKLEB cytotox	CF NFkB conf
O=c1c(O)c(-c2ccccc2)oc2cc(O)cc(O)c12	-97	-203	-47	-10	60*	6	62*
Cc1ccccc1-n1c(SCC(=O)N/N=C/c2sccc2C)nc2ccccc2c1=O	13	-6	-5	1	-1	3	x
O=[N+]([O-])c1ccc(Sc2nnnn2-c2ccccc2)c(Cl)c1	6	18	21	24	19	-26	x
CC(C)(C)c1ccc(S(=O)(=O)NC(=O)C2(C)CCN2C(=O)C2(c3ccccc3)CC2)cc1 (configuration not stated)	7	5	x	x	-16	7	x
Cc1ccc2nsnc2c1NC(=O)c1ccc([N+](=O)[O-])o1	38	22	47	-18	73*	7	37
Cc1nn(-c2ccccc2)c(Cl)c1/C=N/NC(N)=O	-88	-23	4	-1	-8	-13	x
Oc1ccc(C[C@H]2CNC(=S)N2CC2CCCN2C[C@H](Cc2ccc(O)cc2)N2C[C@H](Cc3ccccc3)N(CC3CCCCC3)C2=S)cc1 (some centres not stated)	-28	92*	35	11	52*	-7	45*
O=C(Nc1ccc(Oc2ccccc2)cc1)c1csc([C@H]2C[C@H](O)[C@@H](CO)O2)n1	-19	-4	x	x	0	-3	x
CCOC(=O)c1sc2nc(C)nc(Nc3ccccc3)c2c1C	-3	7	14	6	-17	5	x
CC(C)C[C@H]1CNC(=S)N1C[C@H]1CCCN1C[C@H](Cc1ccccc1)N1C[C@H](Cc2ccc(O)cc2)N(CC2CCCCC2)C1=S	-12	93*	x	x	65*	-22	19
CC(=O)OCCN1c2ccccc2Sc2cnccc21	24	26	x	11	65*	-3	67*
COc1cc(/C=C(\C#N)c2nc3ccccc3[nH]2)ccc1OC(=O)c1ccco1	-168	-97	-1	-19	-48	3	x
Cc1ccc(CNc2ncnc3ccc(-c4ccc(CO)o4)cc23)o1	34	28	x	x	53*	-34	81*
O=C(NCCCSc1ccccc1)c1cc(Br)ccc1O	-9	42	10	-4	55*	-36	79*
COC(=O)c1ccc2nc(-c3ccco3)c(Cc3cccc(Cl)c3)n2c1	-13	x	x	x	x	x	x
